DT40 TDP1 CPT: qHTS for Inhibitors of human tyrosyl-DNA phosphodiesterase 1 (TDP1): qHTS in cells in presence of CPT; 12% of 420,000 active; Potency, µM (doses to about 46.2 µM), hits mostly inhibitors; chicken DT40 Tdp1-/-;hTDP1 cells + 20 nM CPT, ATP luminescence, 48 h; note: nearly all actives have a fitted effect of over 55% in size
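Cell growth measured by CellTiter-Glo luminescence after a minimum 48 h, 37 C compound exposure with 20 nM CPT in Tdp1-knockout DT40 cells stably expressing hTDP1, seeded 400/well; qHTS titration format.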
HepG2 viability: qHTS for Inhibitors of TGF-b: Cytotox Counterscreen; HepG2 CAGA-GFP viability, ATP luminescence, 18 h; Potency, µM (top dose mostly 46.1 µM), most hits filed as cytotoxic; 0.76% of 410,000 active; AID 588856, 2011
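HepG2 CAGA-GFP cells (1000/well, DMEM with 1% FBS) received compound, then TGF-beta at 500 pg/mL final, and were incubated 18 hours at 37 degrees C. Viability was read by CellTiter-Glo luminescence. Media-only wells were set as complete cell-killing and DMSO as no toxicity.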
ASM inhibitor: Inhibitors of Secretory Acid Sphingomyelinase (S-ASM): qHTS | Sphingomyelin phosphodiesterase (Homo sapiens), P17405 | placental ASM, HMU-PC fluorogenic substrate, 60 min | Potency, µM (top dose mostly 57.5 µM), usual class: inhibitors | 0.006% of 340,000 active
Target sequence (P17405 47-631 limits assumed): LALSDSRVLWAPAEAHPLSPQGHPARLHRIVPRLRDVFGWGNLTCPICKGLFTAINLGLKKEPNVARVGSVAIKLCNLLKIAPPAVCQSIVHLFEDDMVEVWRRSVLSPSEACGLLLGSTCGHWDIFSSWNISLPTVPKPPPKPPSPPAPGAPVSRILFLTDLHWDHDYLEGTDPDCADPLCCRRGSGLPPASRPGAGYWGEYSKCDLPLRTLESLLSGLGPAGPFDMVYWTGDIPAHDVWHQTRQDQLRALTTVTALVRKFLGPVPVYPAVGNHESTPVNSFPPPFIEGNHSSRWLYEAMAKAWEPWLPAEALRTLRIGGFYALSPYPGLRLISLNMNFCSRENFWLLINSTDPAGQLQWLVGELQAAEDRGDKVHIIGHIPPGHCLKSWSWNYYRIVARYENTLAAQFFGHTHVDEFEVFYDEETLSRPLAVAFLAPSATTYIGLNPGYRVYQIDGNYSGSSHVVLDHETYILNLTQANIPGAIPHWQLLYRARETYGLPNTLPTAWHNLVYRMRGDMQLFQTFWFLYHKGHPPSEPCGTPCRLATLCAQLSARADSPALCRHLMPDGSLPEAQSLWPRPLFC
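Fluorescence read-out (Ex 386 nm, Em 447 nm) after stopping the reaction at pH 10. Enzyme: ASM from human placenta; substrate HMU-PC0, 9 uM final; 60 min, 37 °C. Compound preincubation 10 min, ambient temperature.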
TGFb SMAD3 inh: qHTS for Inhibitors of TGF-b; AID 588855, 2011; Potency, µM (top dose mostly 46.1 µM), actives largely listed as inhibitors; HepG2 CAGA-GFP TGF-b/SMAD3 reporter, GFP fluorescence, 18 h; TGF-beta stimulated, 500 pg/mL final; 1.2% of 410,000 active; note: nearly all actives have a fitted effect of over 65% in size
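Per well, imaged GFP fluorescence of HEPG2 CAGA-GFP cells gives the signal; cells get compound, then TGF-beta (500 pg/mL final), 18 h at 37 degrees C; %Activity versus -TGF-beta and +DMSO controls.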
IL-1B inflam inh: qHTS for Inhibitors of Inflammasome Signaling: IL-1-beta AlphaLISA Primary Screen; THP-1 LPS/ATP IL-1B secretion, AlphaLISA, 16 h; hits give low values; activity change, % at 57.5 µM; 4.7% of 360,000 active; AID 743279, 2014; in the data active = activity change below about -50%; inconclusive = mostly about -30% to -49%
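THP-1 cells pretreated 1 hr with compounds (up to 57.5 uM final), then stimulated with LPS (250 ng/mL final) plus ATP (1.25 mM final); secreted IL-1B measured by AlphaLISA after 16 hr, decreased signal indicating inhibition.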
DT40 TDP1 no CPT: qHTS for Inhibitors of human tyrosyl-DNA phosphodiesterase 1 (TDP1): qHTS in cells in absence of CPT. DT40 Tdp1-/- hTDP1 cells, no CPT, ATP luminescence, 48 h. Potency, µM (top dose mostly 46.2 µM), usual class: inhibitors. 15% of 420,000 active; note: nearly all actives have a fitted effect of over 55% in size
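A cellular qHTS used chicken DT40 cells lacking endogenous Tdp1 but carrying stably transfected human TDP1. Compounds were applied without camptothecin, and cell growth kinetics were judged by ATP-dependent luminescence after ≥48 hr.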
Numbers stand for hits; [ ] = remark or other dose. This is a sample that favours compounds with a hit; in the whole collection about 19% have one here. Unless noted, calls come from the whole dose curve; as a rule, active = well fitted curve in the direction sought with a large enough effect; inconclusive = small, poorly fitted or top-dose-only effect, or another doubt; inactive = no such curve, though single readings can be large; an effect the other way counts as inactive or inconclusive.

`Cc1nc2ccc(Br)cc2c2c1CC(CBr)O2` (stereo not given) gave DT40 TDP1 CPT inactive, HepG2 viability inactive, ASM inhibitor inactive, TGFb SMAD3 inh inactive, IL-1B inflam inh -74 and DT40 TDP1 no CPT inactive.
O=[N+]([O-])c1ccc(N/N=C2\CC3CC=CC23)c([N+](=O)[O-])c1 (stereo not given) was read as DT40 TDP1 CPT 13µM, HepG2 viability inactive, ASM inhibitor inactive, TGFb SMAD3 inh inconclusive, IL-1B inflam inh inactive and DT40 TDP1 no CPT 16.4µM.
For CC(C)Oc1cccc(C(=O)C2CCCN(C(=O)c3ccc4c(c3)OCO4)C2)c1 (stereo not given) the results were DT40 TDP1 CPT inconclusive, HepG2 viability inactive, ASM inhibitor inactive, TGFb SMAD3 inh inactive, IL-1B inflam inh inactive and DT40 TDP1 no CPT inconclusive.
Screening O=C(NCc1nc2ccccc2[nH]1)C1=C[C@H](c2ccc(Br)cc2)C[C@H](OCc2ccc(CO)cc2)O1 returned DT40 TDP1 CPT inconclusive, HepG2 viability inactive, ASM inhibitor inactive, TGFb SMAD3 inh inactive, IL-1B inflam inh inactive and DT40 TDP1 no CPT inconclusive.
For COCCCNC(=O)c1ccc(-n2c(-c3ccccc3)cc3c2CCC(C)C3)cc1 (stereo not given) the results were DT40 TDP1 CPT inconclusive, HepG2 viability inactive, TGFb SMAD3 inh inactive and DT40 TDP1 no CPT 16.4µM.
Screening CC(=O)Oc1ccc(/C=C(\NC(=O)c2cccc(Br)c2)C(=O)Nc2ccc(C(=O)O)cc2)cc1 returned DT40 TDP1 CPT inactive, HepG2 viability inactive, ASM inhibitor inactive, TGFb SMAD3 inh inactive, IL-1B inflam inh inactive and DT40 TDP1 no CPT inactive.
Screening CCOC(=O)[C@@H]1[C@H]2COc3ccc(Br)cc3[C@@H]2N2C(=O)N(c3ccc(Br)cc3)C(=O)[C@]12C returned DT40 TDP1 CPT inactive, HepG2 viability inactive, ASM inhibitor inactive, TGFb SMAD3 inh 7.1µM, IL-1B inflam inh inactive and DT40 TDP1 no CPT inconclusive.
Screening COc1ccc(-c2c(C)c3ccc(O)c(CN4CCOCC4)c3oc2=O)cc1 returned DT40 TDP1 CPT 16.4µM, HepG2 viability inactive, TGFb SMAD3 inh inactive and DT40 TDP1 no CPT 23.1µM.
For N#Cc1c(-c2ccc(Cl)cc2)cc(-c2ccccc2)nc1SCC(=O)O the results were DT40 TDP1 CPT 18µM, HepG2 viability inactive, ASM inhibitor inactive, TGFb SMAD3 inh inconclusive, IL-1B inflam inh inactive and DT40 TDP1 no CPT inconclusive.
COc1ccc(OC)c(-c2cc(C(=O)Nc3ccccc3C(N)=O)c3ccccc3n2)c1 was read as DT40 TDP1 CPT 21µM, HepG2 viability inactive, ASM inhibitor inactive, TGFb SMAD3 inh inactive, IL-1B inflam inh inactive and DT40 TDP1 no CPT 8.2µM.
CC1CCCCC1NC(=O)C1CCC(CNS(=O)(=O)c2ccccc2)CC1 (stereo not given) was read as DT40 TDP1 CPT inactive, HepG2 viability inactive, ASM inhibitor inactive, TGFb SMAD3 inh inactive, IL-1B inflam inh inactive and DT40 TDP1 no CPT inactive.
For CCc1nnc(NC(=O)c2nc(SC)ncc2Cl)s1 the results were DT40 TDP1 CPT inactive, HepG2 viability inactive, TGFb SMAD3 inh inconclusive and DT40 TDP1 no CPT inactive.
CCc1ccc(C(C)NC(=O)/C=C/c2ccc(Br)cc2)cc1 (stereo not given) was read as DT40 TDP1 CPT inconclusive, HepG2 viability inactive, ASM inhibitor inactive, TGFb SMAD3 inh inactive, IL-1B inflam inh inactive and DT40 TDP1 no CPT inactive.
CCN(CC)C(=O)c1ccc(Cn2cc([N+](=O)[O-])cn2)o1 was read as DT40 TDP1 CPT inactive, HepG2 viability inactive, ASM inhibitor inactive, TGFb SMAD3 inh inactive, IL-1B inflam inh inactive and DT40 TDP1 no CPT inactive.
`COc1ccc(-c2nc3ccccc3s2)cc1NC(=O)COc1cccc(C)c1` gave DT40 TDP1 CPT inconclusive, HepG2 viability inactive, TGFb SMAD3 inh inactive and DT40 TDP1 no CPT 16.4µM.
Screening CC1=NN(c2ccccc2)C(=O)/C1=C\c1cn(-c2ccccc2)nc1C returned DT40 TDP1 CPT inconclusive, HepG2 viability inactive, ASM inhibitor inactive, TGFb SMAD3 inh inactive, IL-1B inflam inh inactive and DT40 TDP1 no CPT inactive.
`CCOC(=O)c1ccccc1NC(=O)Cn1c(=O)n(Cc2nc(-c3ccccc3)no2)c(=O)c2ccccc21` gave DT40 TDP1 CPT inactive, HepG2 viability inactive, TGFb SMAD3 inh inactive and DT40 TDP1 no CPT inactive.
COc1cccc(/C=N/NC(=O)CN2C(=O)NC3NC(=O)NC32)c1 (stereo not given) was read as DT40 TDP1 CPT inactive, HepG2 viability inactive, ASM inhibitor inactive, TGFb SMAD3 inh inconclusive, IL-1B inflam inh inactive and DT40 TDP1 no CPT inactive.
CCc1nc2c(OCC(=O)C(C)(C)C)cccn2c1N(C=O)Cc1ccc(OC)cc1 was read as DT40 TDP1 CPT inactive, HepG2 viability inactive, TGFb SMAD3 inh inactive, IL-1B inflam inh inactive and DT40 TDP1 no CPT inconclusive.
For CCC(=O)N1CCN(c2ccc(Cl)cc2NC(=O)c2ccc(N3CCCC3)c([N+](=O)[O-])c2)CC1 the results were DT40 TDP1 CPT inconclusive, HepG2 viability inactive, ASM inhibitor inactive, TGFb SMAD3 inh inactive, IL-1B inflam inh -51.5 and DT40 TDP1 no CPT inconclusive.
Cc1ccc(S(=O)(=O)NC2CC(C)(C)NC(C)(C)C2)cc1C was read as DT40 TDP1 CPT inactive, HepG2 viability inactive, ASM inhibitor inactive, TGFb SMAD3 inh inactive, IL-1B inflam inh inactive and DT40 TDP1 no CPT inactive.
`O=C1CC(/C=C/c2cccnc2)=Nc2ccccc2N1` gave DT40 TDP1 CPT 13µM, HepG2 viability inactive, ASM inhibitor inactive, TGFb SMAD3 inh inactive, IL-1B inflam inh -93 and DT40 TDP1 no CPT 16µM.
Screening CCOC(=O)c1sc(NC(=O)CN2C(=O)NC3(CCCCCCC3)C2=O)c(C(=O)OCC)c1C returned DT40 TDP1 CPT inconclusive, HepG2 viability inactive, ASM inhibitor inactive, TGFb SMAD3 inh inactive, IL-1B inflam inh inactive and DT40 TDP1 no CPT inconclusive.
CN(C)CCCN(C(=O)COc1ccccc1)c1nc2ccc(Cl)cc2s1 was read as DT40 TDP1 CPT inconclusive, HepG2 viability inactive, ASM inhibitor inactive, TGFb SMAD3 inh inconclusive, IL-1B inflam inh -51.1 and DT40 TDP1 no CPT inconclusive.
Screening Cc1ccc(-c2[nH]ncc2C(=O)c2cccc(F)c2)c(O)c1 returned DT40 TDP1 CPT inconclusive, HepG2 viability inactive, ASM inhibitor inactive, TGFb SMAD3 inh inactive, IL-1B inflam inh inactive and DT40 TDP1 no CPT 15µM.
`CCCCCc1c(C)nc(Nc2ccccc2)[nH]c1=O` gave DT40 TDP1 CPT 21µM, HepG2 viability inactive, ASM inhibitor inactive, TGFb SMAD3 inh inactive, IL-1B inflam inh inactive and DT40 TDP1 no CPT 18µM.
